In PubChem BioAssay (NCI) one finds growth data, which are given here for 9 molecules.

The panel holds about 83,000 compounds, 20% with a hit somewhere; the sample as a whole holds those more often.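 Testing used 96-well plates and a 48-hour single-concentration exposure. Example: -40 means 40% of the starting cells died.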 A number with no mark means an inactive call. Calls of active or inactive are those of the source. How the source made its calls: active means growth percent below 10; inactive means the rest.

Test systems include RPMI-8226 leukemia; OVCAR-8 ovarian; OVCAR-5 ovarian; OVCAR-4 ovarian; SK-OV-3 ovarian; IGROV1 ovarian; OVCAR-3 ovarian; NCI/ADR-RES ovarian; BT-549 breast; MDA-MB-435 melanoma; SW-620 colon; MCF7 breast; HCT-116 colon; HCC-2998 colon; KM12 colon; T-47D breast; HS 578T breast.
Common to all, as to assay: NCI-60 one-dose screen, 48 h (100 = growth as untreated, 0 = no growth, -100 = all killed)
Details in all cases: 10 µM unless noted

On to `O=C1C(Cl)C(c2ccccc2Cl)N1n1cnnc1` (stereo unspecified), for which the growth in the test with RPMI-8226 leukemia was 102%; in the test on OVCAR-8 ovarian, 96.2%; with OVCAR-5 ovarian it was 91.4%; in the test on OVCAR-4 ovarian it was 97.5%; in the test on SK-OV-3 ovarian, 77.3%; with IGROV1 ovarian it was 91.5%. The growth with OVCAR-3 ovarian was 102%; with NCI/ADR-RES ovarian, 106%; in the test on BT-549 breast it was 97.3%; in the test on MDA-MB-435 melanoma, 103%; with SW-620 colon, 94.5%; with MCF7 breast, 97.4%. Moreover, the growth with HCT-116 colon was 96.4%; in the test with HCC-2998 colon, 98.4%; in the test on KM12 colon, 96.9%.
`COc1ccc(-c2cc(-c3ccc(Nc4nc(Nc5ccccc5)nc(Nc5ccc(Cl)cc5)n4)cc3)nc(N)n2)cc1`: the growth in the test on RPMI-8226 leukemia is 50.5%; in the test on OVCAR-8 ovarian it was 79%; in the test on OVCAR-5 ovarian it was 66.5%; in the test on OVCAR-4 ovarian, 56.5%; in the test with SK-OV-3 ovarian, 119%; in the test with IGROV1 ovarian it was 39.2%. Besides, the growth in the test with OVCAR-3 ovarian is 52.6%; in the test on NCI/ADR-RES ovarian, 69.3%; with T-47D breast, 35.5%; with BT-549 breast, 82.1%; with MDA-MB-435 melanoma, 66.6%; in the test on SW-620 colon, 80%. The growth was 22.6% with MCF7 breast, 38.1% in the test with HCT-116 colon, -7.72% (active) in the test with HCC-2998 colon and 39.9% in the test with KM12 colon.
For the molecule `Cn1c(NCCc2ccc(O)c(O)c2)nc2c1c(=O)n(Cc1ccc(Cl)cc1)c(=O)n2C`, the growth is 37.9% in the test on RPMI-8226 leukemia; 87.6% in the test with OVCAR-8 ovarian; 94.9% with OVCAR-5 ovarian; 59.8% with OVCAR-4 ovarian; 82.3% in the test with SK-OV-3 ovarian; 61.9% in the test with IGROV1 ovarian. Besides, the growth in the test with OVCAR-3 ovarian is 62.6%; in the test on HS 578T breast, 77%; in the test on NCI/ADR-RES ovarian, 88.5%; in the test on BT-549 breast, 71.6%; in the test on MDA-MB-435 melanoma, 76.3%; with SW-620 colon, 75.9%. Further, the growth was 75.3% with MCF7 breast, 71.4% with HCT-116 colon, 89.3% in the test with HCC-2998 colon and 79.6% in the test on KM12 colon.
Turning to `COc1cccc(-c2nc3sccn3c2-c2ccnc(NCCNS(=O)(=O)c3c(Cl)cccc3Cl)c2)c1`, the growth is 15.1% in the test with RPMI-8226 leukemia; 39% in the test on OVCAR-8 ovarian; 90.9% in the test with OVCAR-5 ovarian; 59.7% in the test on OVCAR-4 ovarian; 89.5% with SK-OV-3 ovarian; 57.2% in the test with IGROV1 ovarian. Moreover, the growth in the test with OVCAR-3 ovarian was 70.8%; with HS 578T breast, 87.8%; with T-47D breast it was 6.81% (active); with BT-549 breast, 30.4%; with MDA-MB-435 melanoma, 50.4%; in the test with SW-620 colon, 74.1%. In addition, the growth with MCF7 breast is 58.4%; in the test on HCT-116 colon, 48.8%; in the test on HCC-2998 colon, 99.4%.
For the molecule `c1ccc2c(c1)ncn2-c1nc2ccccc2n2c1nc1ccccc12`, the growth was 81.7% in the test on RPMI-8226 leukemia; 80.5% in the test on OVCAR-8 ovarian; 81% in the test with OVCAR-5 ovarian; 67.9% in the test with OVCAR-4 ovarian; 69.2% in the test on SK-OV-3 ovarian; 51.4% in the test with IGROV1 ovarian. In addition, the growth in the test on OVCAR-3 ovarian was 89.6%; in the test on HS 578T breast it was 83.8%; with NCI/ADR-RES ovarian, 87%; in the test on BT-549 breast, 91.6%; with MDA-MB-435 melanoma, 102%; in the test on SW-620 colon it was 78.4%. The growth in the test with MCF7 breast was 7.93% (active); in the test on HCT-116 colon it was 67.2%; with HCC-2998 colon, 20.5%; in the test with KM12 colon, 47.7%.
In the case of `Cc1cc(N2CCCCC2)nc(N(CCNc2ccnc3cc(Cl)ccc23)Cc2ccccn2)n1`, the growth is -14.7% (active) in the test on RPMI-8226 leukemia; 52.8% in the test on OVCAR-8 ovarian; 68.2% in the test with OVCAR-5 ovarian; 41.6% in the test on OVCAR-4 ovarian; 60.5% in the test on SK-OV-3 ovarian; 31% in the test on IGROV1 ovarian. For the same molecule, the growth in the test with OVCAR-3 ovarian was 56.8%; with NCI/ADR-RES ovarian it was 50.4%; with BT-549 breast, 64.3%; in the test with MDA-MB-435 melanoma, 68.1%; in the test on SW-620 colon it was 45.7%; in the test with MCF7 breast it was 26.2%. For the same molecule, the growth in the test with HCT-116 colon was 16.2%; in the test on HCC-2998 colon it was 84.6%; in the test with KM12 colon, 55.2%.
Regarding `O=S(=O)(Nc1ccsc1-c1nc(-c2ccccc2)no1)c1cc(Cl)cc(Cl)c1`, the growth is 82.6% in the test with RPMI-8226 leukemia; 92.4% in the test with OVCAR-8 ovarian; 86.5% with OVCAR-5 ovarian; 93.8% in the test with OVCAR-4 ovarian; 83.3% in the test on SK-OV-3 ovarian; 100% in the test on IGROV1 ovarian. The growth with OVCAR-3 ovarian is 96.7%; with HS 578T breast, 94.1%; in the test on NCI/ADR-RES ovarian, 94%; in the test with BT-549 breast, 99.5%; with MDA-MB-435 melanoma, 88.9%; with SW-620 colon, 95.8%. Further, the growth in the test on MCF7 breast is 92.4%; in the test on HCT-116 colon, 89.9%; in the test on HCC-2998 colon it was 104%; in the test with KM12 colon, 93.2%.
On to `CN(C)c1ccc(-c2cc(-c3ccc(Nc4nc(Nc5ccccc5)nc(Nc5ccc(Cl)cc5)n4)cc3)nc(N)n2)cc1`, for which the growth with RPMI-8226 leukemia was 34.1%; with OVCAR-8 ovarian it was 51.3%; with OVCAR-5 ovarian it was 36.6%; in the test on OVCAR-4 ovarian it was 49.6%; with SK-OV-3 ovarian, 85.4%; in the test with IGROV1 ovarian it was 39.2%. Moreover, the growth in the test with OVCAR-3 ovarian is 49.5%; with NCI/ADR-RES ovarian it was 15.5%; in the test with T-47D breast it was 29.3%; in the test on BT-549 breast, 51.4%; in the test with MDA-MB-435 melanoma, 49.2%; with SW-620 colon, 67.9%. In addition, the growth is 19.1% with MCF7 breast, 7.76% (active) in the test on HCT-116 colon, -8.31% (active) in the test with HCC-2998 colon and 36.6% in the test on KM12 colon.
In the case of `CN1CCN(C(=O)[C@@]2(C)CC[C@]3(C)CC[C@]4(C)C(=CC[C@@H]5[C@@]6(C)C/C(=C/c7ccncc7)C(=O)C(C)(C)[C@@H]6CC[C@]54C)[C@@H]3C2)CC1`, the growth was 12.8% in the test on RPMI-8226 leukemia; 50.9% in the test with OVCAR-8 ovarian; 88.2% in the test with OVCAR-5 ovarian; 37.9% with OVCAR-4 ovarian; 55.2% with SK-OV-3 ovarian; 56.7% in the test with IGROV1 ovarian. For the same molecule, the growth with OVCAR-3 ovarian is 50.7%; in the test on HS 578T breast, 54%; in the test on NCI/ADR-RES ovarian, 62.1%; with BT-549 breast, 55.6%; in the test on MDA-MB-435 melanoma, 44.6%; in the test on SW-620 colon, 31.6%. Besides, the growth in the test with MCF7 breast was 23.3%; with HCT-116 colon, 12%; in the test on HCC-2998 colon it was 58.1%; in the test on KM12 colon, 36.6%.
